The whole screen tested about 310,000 compounds, of which about 14,000 (4.5%) showed an effect of 50% or more. Effects have a minus sign here. For the sample, strong results were picked, then their nearest neighbours and some compounds at random.
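Further: peak tail current of the secondary pulse compared with the same well before compound.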

In this test the target is human ether-à-go-go-related gene (hERG) potassium channel (human, UniProt Q12809). Briefly: primary screen, population patch clamp on CHO cells stably expressing hERG; higher = less effect of the substance.
Sequence of human ether-à-go-go-related gene (hERG) potassium channel (Q12809 whole entry, looked up): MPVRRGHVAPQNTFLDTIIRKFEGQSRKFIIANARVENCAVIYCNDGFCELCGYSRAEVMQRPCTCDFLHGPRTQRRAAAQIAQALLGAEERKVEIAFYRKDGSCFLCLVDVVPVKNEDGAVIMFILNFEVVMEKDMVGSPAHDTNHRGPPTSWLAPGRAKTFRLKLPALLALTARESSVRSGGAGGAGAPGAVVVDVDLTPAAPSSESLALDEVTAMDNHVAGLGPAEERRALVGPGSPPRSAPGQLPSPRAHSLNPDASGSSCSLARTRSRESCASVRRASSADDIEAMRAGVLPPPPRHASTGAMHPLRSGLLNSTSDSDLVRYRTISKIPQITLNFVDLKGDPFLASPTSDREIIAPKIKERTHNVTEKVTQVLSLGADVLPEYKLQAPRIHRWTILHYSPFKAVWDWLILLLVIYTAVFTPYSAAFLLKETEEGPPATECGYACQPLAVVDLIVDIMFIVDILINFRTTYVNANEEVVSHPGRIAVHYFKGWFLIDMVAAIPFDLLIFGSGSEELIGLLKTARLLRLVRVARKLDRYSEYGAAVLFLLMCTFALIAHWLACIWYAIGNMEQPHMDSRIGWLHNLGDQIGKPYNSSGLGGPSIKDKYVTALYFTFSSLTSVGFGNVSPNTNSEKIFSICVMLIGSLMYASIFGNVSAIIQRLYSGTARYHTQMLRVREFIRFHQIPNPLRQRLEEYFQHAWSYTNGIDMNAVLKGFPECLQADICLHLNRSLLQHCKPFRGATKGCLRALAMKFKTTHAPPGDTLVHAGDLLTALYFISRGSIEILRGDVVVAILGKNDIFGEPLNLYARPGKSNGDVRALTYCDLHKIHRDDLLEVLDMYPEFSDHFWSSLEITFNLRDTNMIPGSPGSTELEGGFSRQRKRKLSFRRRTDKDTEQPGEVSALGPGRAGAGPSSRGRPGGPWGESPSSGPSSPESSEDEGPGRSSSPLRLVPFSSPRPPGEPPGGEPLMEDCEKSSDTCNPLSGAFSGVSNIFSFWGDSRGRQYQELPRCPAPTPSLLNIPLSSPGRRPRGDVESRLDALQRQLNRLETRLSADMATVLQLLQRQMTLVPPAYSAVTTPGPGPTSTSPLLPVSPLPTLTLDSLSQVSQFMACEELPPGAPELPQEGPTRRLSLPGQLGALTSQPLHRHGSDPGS
Turning to `COC(=O)c1cc(C#N)c(=O)[nH]c1C`, the “hERG current change (%, negative = inhibition) at 10uM” value was 20.3%.
As for `O=C(NC(=O)c1cccc(Cl)c1)OC[C@@H]1CCCN2CCCCC12` (stereo partly drawn), the “hERG current change (%, negative = inhibition) at 10uM” value is recorded as -60.9%.
With `Cc1ccn2cc(CSc3ccccc3N)nc2c1`, the “hERG current change (%, negative = inhibition) at 10uM” value worked out at -29.1%.
For `CC(=O)Nc1ccc(NC(=O)c2cccc(S(=O)(=O)N(C)C3CCCCC3)c2)cc1`, the “hERG current change (%, negative = inhibition) at 10uM” value is 6.97%.
For `Cc1ccc(C(=O)c2cc([N+](=O)[O-])ccc2N2CC(C)OC(C)C2)cc1` (stereo not drawn), the “hERG current change (%, negative = inhibition) at 10uM” value is -0.127%.
Then `CCCCn1c2c(c(=N)c3c1CCC3)CCC2.I`, with -2.48%; and `O=C(Nc1cccc(Cl)c1N1CCOCC1)c1cc([N+](=O)[O-])ccc1N1CCOCC1`, with -21.1%.
The value for `COc1ccc(S(=O)(=O)Cc2ccc(C(=O)O)o2)cc1` was 21.8%.
Take `Cc1c(C#N)c(NC(=O)CCl)n(Cc2cccs2)c1C`: the “hERG current change (%, negative = inhibition) at 10uM” value is listed as -11.4%.
With `CCOC(=O)c1cnc2ccc(OCC)cc2c1N1CCN(c2ccccc2OC)CC1`, the “hERG current change (%, negative = inhibition) at 10uM” value is on record as -5.78%.
`CCCCCc1cc(=O)oc2c(C(CCN3CCCCC3)c3ccc4c(c3)OCO4)c(OC)cc(OC)c12` (stereo not drawn): the “hERG current change (%, negative = inhibition) at 10uM” value was -54.3%.
Regarding `C=CCn1c(SCn2nnc3ccccc3c2=O)nnc1-c1ccc(Cl)cc1`, the “hERG current change (%, negative = inhibition) at 10uM” value is listed as -61.2%.
Regarding `O=C(c1cc(COc2ccc(F)cc2Cl)on1)N1CCCC(c2ccccc2)C1` (stereo not drawn), the “hERG current change (%, negative = inhibition) at 10uM” value stood at -5.56%.
In the case of `CC(C)CN(CC(C)C)C(=O)CN1c2cccc3cccc(c23)S1(=O)=O`, the “hERG current change (%, negative = inhibition) at 10uM” value is recorded as 18.1%.
The value for `CC#CP(=O)(OCC)C(O)(c1ccccc1)C(F)(F)F` (stereo not drawn) was -3.29%; that for `Cc1ccccc1N=C/C=C1\N(C)c2ccccc2C1(C)C` was -70.7%; that for `COc1ccc(/C=C/C(=O)c2ccc3c4c(cccc24)CC3)cc1OC` was 20.8%.
In the case of `Cc1ccccc1NC(=O)CN1C(=O)N/C(=C\c2ccc(N3CCOCC3)c(F)c2)C1=O`, the “hERG current change (%, negative = inhibition) at 10uM” value was 10.8%.
The value for `Cc1ccc(OCC(=O)NCCN2CCCC2)cc1.Cl` was 2.48%; that for `COc1cccc(CNc2nc3nc(C)cc(C)n3n2)c1` was -15.6%.
As to `COc1cc(-c2nnc3n(CCc4ccccc4)c(=O)c4ccccc4n23)cc(OC)c1OC`, the “hERG current change (%, negative = inhibition) at 10uM” value was -19.7%.
As for `NC(=O)N/N=C/c1cc(Br)ccc1OCC(=O)NCc1ccccc1`, the “hERG current change (%, negative = inhibition) at 10uM” value is reported as -6.43%.
On to `Cc1ccccc1OCC(=O)NCC(c1ccco1)N1CCCCC1` (stereo not drawn), for which the “hERG current change (%, negative = inhibition) at 10uM” value was found to be -31.4%.
With `O=C(CN1CCN(c2ccccn2)CC1)Nc1ccc(OC(F)(F)F)cc1`, the “hERG current change (%, negative = inhibition) at 10uM” value is -29.9%.
The value for `CCCCc1ccc(NC(=O)CSc2nc(=O)n(CCN(C)C)c3c2CCC3)cc1` was -56.4%.
Then `CCn1cc(SCC(=O)Nc2cc(C)on2)c2ccccc21`, with 7.98%; and `O=C(NCc1cccnc1)C1CCCN(S(=O)(=O)c2ccc(Cl)cc2)C1` (stereo not drawn), with -26.9%.
The value for `CN1C=CC=C/C1=C1\SC(=S)N(C2CCCCC2)C1=O` was -52.3%; that for `CC1CC(C)CN(c2ccc(-n3cnnn3)cc2[N+](=O)[O-])C1` (stereo not drawn) was -18.4%; that for `CC(=O)CCc1ccc(OCC(O)CNC2CCCc3ccccc32)cc1.O=C(O)C(=O)O` (stereo not drawn) was -49%.
On to `Cc1ccc(CN2CCSc3ccc(C(=O)N4CCC5(CC4)OCCO5)cc32)cc1`, for which the “hERG current change (%, negative = inhibition) at 10uM” value was found to be -49.1%.
For `COc1ccc(/C=N/Nc2nc3ccccc3o2)cc1OC`, the “hERG current change (%, negative = inhibition) at 10uM” value is listed as 13.3%.
`CCOC(=O)c1ccc([N+](=O)[O-])cc1NC(C)=O`: the “hERG current change (%, negative = inhibition) at 10uM” value is given as 3.85%.
Regarding `CCN(CC)S(=O)(=O)c1ccc(N(C)C)c(NC(=O)CSCc2c(C)noc2C)c1`, the “hERG current change (%, negative = inhibition) at 10uM” value was -60.4%.
Turning to `COc1ccccc1C1CCN(Cc2cccc([N+](=O)[O-])c2)CC1`, the “hERG current change (%, negative = inhibition) at 10uM” value is recorded as -49.1%.
`O=C(O)Cc1cn(Cc2cccc(Cl)c2)c2ccccc12`: the “hERG current change (%, negative = inhibition) at 10uM” value turned out to be 12.6%.
Consider `COc1ccc(C2/C(=C(/O)c3ccccc3)C(=O)C(=O)N2c2ncccn2)cc1OC` (stereo not drawn), for which the “hERG current change (%, negative = inhibition) at 10uM” value is 7.54%.
`COc1ccc(S(=O)(=O)N2CCCCCC2)cc1C(=O)N1CCN(c2ccccc2O)CC1`: the “hERG current change (%, negative = inhibition) at 10uM” value is reported as -70.6%.
For `CN1CCC(O)(c2ccc(Cl)cc2)C(C(=O)c2ccc(Cl)cc2)C1` (stereo not drawn), the “hERG current change (%, negative = inhibition) at 10uM” value was -67.7%.
Then `Cc1ccc(-n2nc(C)c3c(C)c(CCC(=O)O)c(C)nc32)cc1C`, with 30.7%; and `Cc1cccc(-n2ncc3c(NCc4ccccc4)ncnc32)c1`, with 12%; and `O=C(Nc1ncc2c(n1)CC(c1ccccc1)CC2=O)c1ccco1` (stereo not drawn), with -21.9%.
For `O=c1c2ccccc2ncn1-c1ccc([N+](=O)[O-])c(C(F)(F)F)c1`, the “hERG current change (%, negative = inhibition) at 10uM” value was -3.74%.
Then `COc1cccc(/C=N/NC(=O)CNC(=O)c2ccc(S(=O)(=O)N3CCOCC3)cc2)c1OC`, with -4.96%; and `CC(C)Oc1ccc(CNC(=O)Oc2ccccc2)cc1`, with 8.19%.
As to `O=C(O)c1cc(-c2ccc(Cl)cc2)n(-c2cccc(Cl)c2)n1`, the “hERG current change (%, negative = inhibition) at 10uM” value is listed as 23.4%.
As to `CCCn1c2c(c(=N)c3c1CCC3)CCC2.I`, the “hERG current change (%, negative = inhibition) at 10uM” value is on record as 7.05%.
Turning to `CCOc1ccccc1NC(=O)Cn1c(=O)c2ccccc2n(CC)c1=O`, the “hERG current change (%, negative = inhibition) at 10uM” value is reported as -11.7%.
Turning to `CCS(=O)(=O)N1CCN(c2ccnc3cc(Cl)ccc23)CC1`, the “hERG current change (%, negative = inhibition) at 10uM” value was -73.2%.
For the molecule `COc1ccc(F)cc1C(=O)C1CCCN(Cc2c(C)n(C)n(-c3ccccc3)c2=O)C1` (stereo not drawn), the “hERG current change (%, negative = inhibition) at 10uM” value turned out to be -11.5%.
Turning to `O=C(NCc1ccco1)c1cc(-c2cccnc2)nc2ccccc12`, the “hERG current change (%, negative = inhibition) at 10uM” value is on record as -52.6%.
The value for `COc1ccc(C2CC(c3ccc(F)cc3)n3nc(NS(C)(=O)=O)nc3N2)cc1` (stereo not drawn) was 8.06%.
As to `CCn1ccnc1CN1CCN(CCC(C)C)C(CCO)C1` (stereo not drawn), the “hERG current change (%, negative = inhibition) at 10uM” value was 18.9%.
Then `COc1cccc(N/N=C/c2cccc(Br)c2O)c1`, with -11.1%; and `O=c1oc2cc(OCc3c(F)c(F)c(F)c(F)c3F)ccc2cc1-c1ccccn1`, with 14%; and `N#C/C(=C\c1ccc(-c2cccc([N+](=O)[O-])c2)o1)C(=O)N1CCOCC1`, with -6.75%.
With `Cc1cc(-c2ccccc2)nc2cc(C(=O)NCc3ccco3)nn12`, the “hERG current change (%, negative = inhibition) at 10uM” value is -55.9%.
Regarding `COc1ccccc1C(=O)N1CCN(Cc2c[nH]c3ccccc23)CC1.O=C(O)C(=O)O`, the “hERG current change (%, negative = inhibition) at 10uM” value is on record as -19.7%.
With `Cc1cccc2cc(CN(CCCO)C(=O)Nc3cccc(Cl)c3)c(=O)[nH]c12`, the “hERG current change (%, negative = inhibition) at 10uM” value is listed as -28.4%.
As to `CCOC(=O)Cc1csc(NC(=O)CSc2nnc(Cc3csc(N)n3)n2C)n1`, the “hERG current change (%, negative = inhibition) at 10uM” value is recorded as -1.19%.
Then `CCNC(=O)/C(C#N)=C/c1c(N2CCOCC2)nc2ccccn2c1=O`, with -4.68%; and `CCC1CCCCN1CCCNC(=O)C1CCN(c2nnc(-n3cccc3)s2)CC1` (stereo not drawn), with -18.7%; and `O=C(Nc1ccccc1C(F)(F)F)N1CCCCCC1`, with 8.71%.
For the molecule `O=C(OC(C(=O)NCC1CCCO1)c1ccccn1)c1cccs1` (stereo not drawn), the “hERG current change (%, negative = inhibition) at 10uM” value turned out to be 1.83%.
Regarding `Cc1nnc(SCC(=O)NC2CCCc3c2cnn3-c2ccccc2F)o1` (stereo not drawn), the “hERG current change (%, negative = inhibition) at 10uM” value was 20.5%.
Then `CSCC[C@H](NC(=O)COc1ccc(Cl)cc1)c1nc2ccccc2[nH]1`, with -56.5%.
Take `CCCCNC(=O)C(CC)(ONc1ccccc1C(F)(F)F)c1ccccc1` (stereo not drawn): the “hERG current change (%, negative = inhibition) at 10uM” value is recorded as 6.19%.
For the molecule `O=C(c1ccc(Br)o1)N1CCN(C/C=C/c2ccccc2)CC1`, the “hERG current change (%, negative = inhibition) at 10uM” value is -61.8%.
The value for `CCN(CC)CCCNC(=O)C1CCC(=O)N(c2ccc(OC)cc2)C1c1ccc(F)cc1` (stereo not drawn) was 1.14%; that for `Cc1nn(CCC#N)c2c1P(=S)(N1CCCC1)OC(c1ccc(F)cc1)=N2` (stereo not drawn) was -7.21%; that for `Cc1nonc1C1CCCN1Cc1cn[nH]c1-c1ccc2c(c1)OCO2` (stereo not drawn) was -25.6%.
For the molecule `O=C(/C=C/c1ccc([N+](=O)[O-])cc1)N1CCN(S(=O)(=O)c2cccs2)CC1`, the “hERG current change (%, negative = inhibition) at 10uM” value is reported as -18.7%.
For `COc1ccc(-n2c(N)c(C(=O)NCc3ccco3)c3nc4ccccc4nc32)c(OC)c1`, the “hERG current change (%, negative = inhibition) at 10uM” value is 0.913%.
For the molecule `O=C(C[n+]1cccc(C(=O)N/N=C/c2ccc(Br)cc2)c1)c1ccccc1`, the “hERG current change (%, negative = inhibition) at 10uM” value is on record as -56.5%.
As to `CCCc1ccc(OCC(O)CN2CCN(c3ccccn3)CC2)cc1.Cl` (stereo not drawn), the “hERG current change (%, negative = inhibition) at 10uM” value is on record as -63.6%.
Consider `c1ccc(CCCN2CCN(c3ccccc3)CC2)cc1`, for which the “hERG current change (%, negative = inhibition) at 10uM” value was -61.3%.
For the molecule `COc1cccc(CC(=O)OC(C)C(=O)NCc2ccc3c(c2)OCO3)c1` (stereo not drawn), the “hERG current change (%, negative = inhibition) at 10uM” value is reported as -3.97%.
The value for `COCCNC(=O)c1c(N)n(/N=C/c2ccc(F)cc2)c2nc3ccccc3nc12` was -0.595%.
On to `CN(CC(=O)Nc1ccc(S(N)(=O)=O)cc1)C1CCCCC1`, for which the “hERG current change (%, negative = inhibition) at 10uM” value is given as -1.84%.
`O=C1CN(C(=O)c2ccccc2F)C(c2ccc(F)cc2)c2cc(F)ccc2N1` (stereo not drawn): the “hERG current change (%, negative = inhibition) at 10uM” value was determined as -11.7%.
In the case of `Cc1ccnc(NC(=O)Nc2cccc(F)c2)c1`, the “hERG current change (%, negative = inhibition) at 10uM” value was -4.23%.
Consider `CCOC(=O)CSCC(=O)Nc1cc(C)ccc1C`, for which the “hERG current change (%, negative = inhibition) at 10uM” value is 0.851%.
Turning to `NC(=O)c1ccc(NCC2CCCO2)c([N+](=O)[O-])c1` (stereo not drawn), the “hERG current change (%, negative = inhibition) at 10uM” value amounted to 12.7%.
The value for `COc1ccc(-c2nc3c4ccccc4ccn3c2CN2CCCCC2)cc1OC.Cl` was 0.736%; that for `COc1ccc(Cc2noc(CN3CCNC(=O)CC3)n2)cc1OC` was 6.36%; that for `O=C(CSc1nnc(-c2ccc(S(=O)(=O)N3CCCC3)cc2)o1)NCc1ccco1` was -7.57%.
On to `COc1ccc(CCN2CC(C(=O)NCCc3ccc(F)cc3)CCC2=O)cc1` (stereo not drawn), for which the “hERG current change (%, negative = inhibition) at 10uM” value is listed as -22%.

(Values after article PMC4336329 (PLoS ONE, 2015).)
